Results from the supplement of paper PMC10849652.
The full data set covers some 7,900 targets. This sample favours those with a hit. About 0.6% of all pairs of compound and target were hits.

Legend:
Assay in all cases: log2 fold change, soluble protein after heating vs DMSO (PISA); higher = thermal stabilisation; K562 cells, 10 uM, 30 min; active = over 0.2 and 3.5 SD of the protein, either way, in both replicates (recomputed)
[1] = compound: CC(=O)c1cnc2ccc(-c3cc(Cl)c(O)c(Cl)c3)nc2c1N[C@H]1CC[C@H](CN(C)C)CC1
Summary of the method: (§1)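 K562 cells at 2×10^6 cells/mL were exposed to 10 μM compound for 30 min, then aliquots were heated for 3 min across 48°C-58°C, pooled, and extracted in PBS containing 0.5% NP-40 at 4°C. The supernatant after 21,000xg for 90 min was taken as soluble protein and measured by TMTpro 16plex LC-MS/MS with channel sums equalised. Thermal stability is reported relative to control samples, with values from duplicates. Fold changes are given on a log2 scale.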

[2] = compound: CC(C)(O)CC(=O)NCCn1ccc2ncnc(Nc3ccc(Oc4cccc(C(F)(F)F)c4)c(Cl)c3)c21
Summary of the method: as §1

pinometostat = compound: CC(C)N(C[C@H]1O[C@@H](n2cnc3c(N)ncnc32)[C@H](O)[C@@H]1O)[C@H]1C[C@@H](CCc2nc3cc(C(C)(C)C)ccc3[nH]2)C1 [pinometostat]
Summary of the method: as §1

[3] = compound: CC1=C(C(CC(=O)N1)C2=CC=C(C=C2)C(F)(F)F)C(=O)NC3=C(C=C4C(=C3)C=NN4)F
Summary of the method: as §1

[4] = compound: CC1=C(C2=C(C=C1)C(=O)C3=CC=CC=C3N2CCCN)C
Summary of the method: as §1

[5] = compound: CC1=NC(=CC=C1)C2=C(N=C(N2)C(C)(C)C)C3=CC4=NC=CN=C4C=C3
Summary of the method: as §1

Nexturastat A = compound: CCCCN(Cc1ccc(C(=O)NO)cc1)C(=O)Nc1ccccc1 [Nexturastat A]
Summary of the method: as §1

vemurafenib = compound: CCCS(=O)(=O)Nc1ccc(F)c(C(=O)c2c[nH]c3ncc(-c4ccc(Cl)cc4)cc23)c1F [vemurafenib]
Summary of the method: as §1

[6] = compound: CCCc1cc(C)[nH]c(=O)c1CNC(=O)c1cc(-c2ccnc(N3CCN(C)CC3)c2)cc2c1cnn2C(C)C
Summary of the method: as §1

barasertib = compound: CCN(CCCOc1ccc2c(Nc3cc(CC(=O)Nc4cccc(F)c4)[nH]n3)ncnc2c1)CCOP(=O)(O)O [barasertib]
Summary of the method: as §1

ibrutinib = compound: C=CC(=O)N1CCC[C@@H](n2nc(-c3ccc(Oc4ccccc4)cc3)c3c(N)ncnc32)C1 [ibrutinib]
Summary of the method: as §1

[7] = compound: CC1=CC=C(C=C1)SC2=C3C=C(SC3=CN=C2)C(=O)N
Summary of the method: as §1

[8] = compound: CCCS(=O)(=O)Nc1ccc(F)c(C(=O)c2c[nH]c3ncc(Cl)cc23)c1F
Summary of the method: as §1

ralimetinib = compound: CC(C)(C)Cn1c(N)nc2ccc(-c3[nH]c(C(C)(C)C)nc3-c3ccc(F)cc3)nc21 [ralimetinib]
Summary of the method: as §1

[9] = compound: CC(C)C[C@@H](C=O)NC(=O)[C@H](CC(C)C)NC(=O)[C@H](CC(C)C)NC(=O)OCc1ccccc1
Summary of the method: as §1

[10] = compound: CC1=C(C=C(C=C1)NC(=O)C2=CC(=CC=C2)C(C)(C)C#N)NC3=CC4=C(C=C3)N=CN(C4=O)C
Summary of the method: as §1

[11] = compound: CC1=C(C=C(C=C1)NC(=O)C2=CC(=CC=C2)N(C)C)NC(=O)C3=CC=C(C=C3)O
Summary of the method: as §1

[12] = compound: CC(C)C1=C2N=C(C=C(N2N=C1)NCC3=CC=CC=C3)NCCCCCCN
Summary of the method: as §1

givinostat = compound: CCN(CC)Cc1ccc2cc(COC(=O)Nc3ccc(C(=O)NO)cc3)ccc2c1 [givinostat]
Summary of the method: as §1

Measured: log2 fold change

CLINT1 (UniProt Q14677)
Chain of UniProt Q14677 (Q14677 whole entry, looked up): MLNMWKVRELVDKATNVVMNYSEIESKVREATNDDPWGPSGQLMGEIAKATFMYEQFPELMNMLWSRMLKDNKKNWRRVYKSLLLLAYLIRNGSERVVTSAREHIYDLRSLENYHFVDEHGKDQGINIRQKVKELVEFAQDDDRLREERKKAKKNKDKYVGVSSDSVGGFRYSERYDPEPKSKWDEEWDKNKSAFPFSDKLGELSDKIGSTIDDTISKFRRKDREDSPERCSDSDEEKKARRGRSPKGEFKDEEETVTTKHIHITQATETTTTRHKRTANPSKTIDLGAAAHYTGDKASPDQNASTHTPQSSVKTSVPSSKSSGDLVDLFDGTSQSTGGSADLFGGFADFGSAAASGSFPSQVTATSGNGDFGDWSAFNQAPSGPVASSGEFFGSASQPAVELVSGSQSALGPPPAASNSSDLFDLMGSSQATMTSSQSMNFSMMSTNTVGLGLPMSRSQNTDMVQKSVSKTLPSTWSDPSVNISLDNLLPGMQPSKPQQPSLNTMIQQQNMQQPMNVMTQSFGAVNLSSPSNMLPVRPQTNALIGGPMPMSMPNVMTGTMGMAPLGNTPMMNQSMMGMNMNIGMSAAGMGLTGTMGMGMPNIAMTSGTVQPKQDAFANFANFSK
inactive: [1] 0.059 | [2] 0.221 | pinometostat 0.058 | [3] 0.099 | [4] -0.114 | [5] -0.007 | Nexturastat A 0.259 | vemurafenib 0.051 | [6] -0.017 | barasertib 0.017

CKS2 (UniProt P33552)
Chain of UniProt P33552 (P33552 whole entry, looked up): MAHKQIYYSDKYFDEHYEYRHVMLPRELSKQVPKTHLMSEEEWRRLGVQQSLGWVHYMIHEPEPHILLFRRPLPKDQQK
inactive: ibrutinib -0.087 | [1] -0.168 | [3] 0.047 | [4] -0.058 | [7] -0.031 | [8] 0.039 | [6] -0.077 | barasertib 0.045

CFAP47 (UniProt Q6ZTR5)
Chain of UniProt Q6ZTR5 (Q6ZTR5 whole entry, looked up): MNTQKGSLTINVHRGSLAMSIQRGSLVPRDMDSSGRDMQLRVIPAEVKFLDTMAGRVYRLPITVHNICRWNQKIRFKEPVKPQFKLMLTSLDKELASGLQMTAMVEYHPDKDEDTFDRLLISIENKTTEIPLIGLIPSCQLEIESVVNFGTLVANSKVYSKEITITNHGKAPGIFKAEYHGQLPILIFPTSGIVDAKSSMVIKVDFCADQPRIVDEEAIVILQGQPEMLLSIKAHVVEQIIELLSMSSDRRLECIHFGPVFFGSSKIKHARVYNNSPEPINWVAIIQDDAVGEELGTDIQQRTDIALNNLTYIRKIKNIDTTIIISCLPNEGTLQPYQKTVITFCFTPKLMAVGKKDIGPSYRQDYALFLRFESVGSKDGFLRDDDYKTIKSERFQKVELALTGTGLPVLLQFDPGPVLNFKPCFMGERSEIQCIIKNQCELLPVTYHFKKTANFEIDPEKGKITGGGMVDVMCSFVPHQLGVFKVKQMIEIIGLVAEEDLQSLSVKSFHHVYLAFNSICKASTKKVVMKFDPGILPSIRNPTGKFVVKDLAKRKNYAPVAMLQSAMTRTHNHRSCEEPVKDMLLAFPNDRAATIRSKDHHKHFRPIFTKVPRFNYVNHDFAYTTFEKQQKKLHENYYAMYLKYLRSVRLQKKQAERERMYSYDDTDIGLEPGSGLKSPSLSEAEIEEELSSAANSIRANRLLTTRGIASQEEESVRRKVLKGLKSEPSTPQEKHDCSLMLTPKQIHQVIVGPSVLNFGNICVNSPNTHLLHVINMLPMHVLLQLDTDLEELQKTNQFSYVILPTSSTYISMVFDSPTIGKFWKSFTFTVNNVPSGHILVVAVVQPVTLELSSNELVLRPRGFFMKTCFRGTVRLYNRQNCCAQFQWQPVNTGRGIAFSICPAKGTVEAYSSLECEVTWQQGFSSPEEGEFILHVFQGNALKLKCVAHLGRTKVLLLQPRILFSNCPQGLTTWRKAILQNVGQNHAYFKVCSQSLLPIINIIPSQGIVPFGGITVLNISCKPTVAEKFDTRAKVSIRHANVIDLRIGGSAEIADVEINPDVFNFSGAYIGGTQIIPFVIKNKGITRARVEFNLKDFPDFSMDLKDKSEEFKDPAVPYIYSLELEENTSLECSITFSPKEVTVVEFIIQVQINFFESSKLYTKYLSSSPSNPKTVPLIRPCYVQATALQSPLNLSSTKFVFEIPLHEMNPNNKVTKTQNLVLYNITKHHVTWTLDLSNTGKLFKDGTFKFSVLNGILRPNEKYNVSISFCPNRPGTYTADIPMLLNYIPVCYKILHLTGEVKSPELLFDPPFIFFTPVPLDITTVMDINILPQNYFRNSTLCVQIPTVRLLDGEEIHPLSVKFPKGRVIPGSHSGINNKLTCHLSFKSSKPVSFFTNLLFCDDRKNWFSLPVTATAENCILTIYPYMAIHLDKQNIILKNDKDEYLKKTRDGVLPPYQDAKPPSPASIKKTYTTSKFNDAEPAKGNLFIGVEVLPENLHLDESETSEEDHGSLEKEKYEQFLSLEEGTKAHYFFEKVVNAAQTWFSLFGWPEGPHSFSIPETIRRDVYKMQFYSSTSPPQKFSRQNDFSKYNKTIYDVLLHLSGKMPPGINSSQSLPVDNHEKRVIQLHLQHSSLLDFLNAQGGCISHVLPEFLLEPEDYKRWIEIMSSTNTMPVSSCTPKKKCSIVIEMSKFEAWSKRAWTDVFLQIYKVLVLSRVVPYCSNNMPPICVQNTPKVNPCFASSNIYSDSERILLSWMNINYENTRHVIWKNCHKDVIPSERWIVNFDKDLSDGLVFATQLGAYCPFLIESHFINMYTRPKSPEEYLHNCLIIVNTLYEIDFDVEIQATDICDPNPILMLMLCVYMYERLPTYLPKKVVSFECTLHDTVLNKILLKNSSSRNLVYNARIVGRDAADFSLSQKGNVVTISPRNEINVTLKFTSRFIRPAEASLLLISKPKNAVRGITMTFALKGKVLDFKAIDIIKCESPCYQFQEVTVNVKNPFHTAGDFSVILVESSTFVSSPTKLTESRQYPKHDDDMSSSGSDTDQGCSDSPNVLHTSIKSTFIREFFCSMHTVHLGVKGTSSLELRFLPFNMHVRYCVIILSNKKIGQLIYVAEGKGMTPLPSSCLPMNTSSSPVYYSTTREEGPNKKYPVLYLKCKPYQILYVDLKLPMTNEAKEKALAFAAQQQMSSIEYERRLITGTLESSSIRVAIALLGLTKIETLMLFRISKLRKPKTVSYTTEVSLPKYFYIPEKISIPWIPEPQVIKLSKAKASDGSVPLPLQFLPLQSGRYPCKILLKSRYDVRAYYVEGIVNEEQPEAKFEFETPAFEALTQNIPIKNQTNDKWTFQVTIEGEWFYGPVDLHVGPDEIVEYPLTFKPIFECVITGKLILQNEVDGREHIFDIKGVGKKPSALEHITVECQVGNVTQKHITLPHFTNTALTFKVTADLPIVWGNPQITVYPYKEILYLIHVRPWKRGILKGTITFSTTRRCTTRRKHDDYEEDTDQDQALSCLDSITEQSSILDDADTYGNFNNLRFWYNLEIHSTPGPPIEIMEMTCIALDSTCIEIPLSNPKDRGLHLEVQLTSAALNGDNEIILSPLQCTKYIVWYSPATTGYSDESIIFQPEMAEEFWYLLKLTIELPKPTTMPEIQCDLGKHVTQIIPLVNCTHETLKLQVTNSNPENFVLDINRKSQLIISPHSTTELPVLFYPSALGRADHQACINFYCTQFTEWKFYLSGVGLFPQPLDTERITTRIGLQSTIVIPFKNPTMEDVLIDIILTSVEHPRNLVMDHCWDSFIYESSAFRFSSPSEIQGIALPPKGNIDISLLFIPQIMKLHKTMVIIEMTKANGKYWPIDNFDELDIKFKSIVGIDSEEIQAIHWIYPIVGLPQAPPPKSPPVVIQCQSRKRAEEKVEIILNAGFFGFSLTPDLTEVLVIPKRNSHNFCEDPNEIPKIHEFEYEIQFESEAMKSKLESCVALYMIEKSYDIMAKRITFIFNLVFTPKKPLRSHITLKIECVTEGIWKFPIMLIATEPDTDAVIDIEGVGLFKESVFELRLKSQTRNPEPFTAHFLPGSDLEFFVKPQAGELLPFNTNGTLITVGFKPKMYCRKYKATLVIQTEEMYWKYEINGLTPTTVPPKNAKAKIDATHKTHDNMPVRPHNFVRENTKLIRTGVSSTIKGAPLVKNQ
inactive: ibrutinib -0.109 | [1] 0.153 | [2] 0.006 | [7] -0.159 | Nexturastat A -0.041 | vemurafenib -0.11 | [8] -0.106 | barasertib -0.035

CRTC3 (UniProt Q6UUV7)
Chain of UniProt Q6UUV7 (Q6UUV7 whole entry, looked up): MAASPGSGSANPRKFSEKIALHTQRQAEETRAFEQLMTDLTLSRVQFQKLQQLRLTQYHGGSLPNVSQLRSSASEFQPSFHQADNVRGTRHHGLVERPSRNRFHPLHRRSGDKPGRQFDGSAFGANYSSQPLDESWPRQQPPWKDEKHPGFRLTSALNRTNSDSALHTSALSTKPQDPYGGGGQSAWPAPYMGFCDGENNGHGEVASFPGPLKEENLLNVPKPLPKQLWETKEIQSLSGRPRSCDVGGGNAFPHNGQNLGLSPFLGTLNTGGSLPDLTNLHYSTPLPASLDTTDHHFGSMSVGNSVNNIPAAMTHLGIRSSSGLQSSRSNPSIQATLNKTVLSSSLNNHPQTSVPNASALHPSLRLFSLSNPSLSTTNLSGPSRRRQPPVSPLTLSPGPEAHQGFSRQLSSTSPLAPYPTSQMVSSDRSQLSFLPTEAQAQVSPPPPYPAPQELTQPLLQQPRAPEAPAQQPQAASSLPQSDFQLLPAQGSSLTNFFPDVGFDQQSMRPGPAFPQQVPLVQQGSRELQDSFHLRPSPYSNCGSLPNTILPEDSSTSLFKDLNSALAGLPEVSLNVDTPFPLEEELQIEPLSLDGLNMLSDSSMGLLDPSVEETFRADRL
inactive: ibrutinib -0.035 | ralimetinib 0.048 | [2] -0.104 | [9] 0.042 | [4] 0 | [10] -0.017 | [11] 0.087 | [7] 0.033 | Nexturastat A -0.049 | vemurafenib -0.093 | [8] 0.144 | barasertib 0.035
active: [6] -0.543

CNN3 (UniProt Q15417)
Chain of UniProt Q15417 (Q15417 whole entry, looked up): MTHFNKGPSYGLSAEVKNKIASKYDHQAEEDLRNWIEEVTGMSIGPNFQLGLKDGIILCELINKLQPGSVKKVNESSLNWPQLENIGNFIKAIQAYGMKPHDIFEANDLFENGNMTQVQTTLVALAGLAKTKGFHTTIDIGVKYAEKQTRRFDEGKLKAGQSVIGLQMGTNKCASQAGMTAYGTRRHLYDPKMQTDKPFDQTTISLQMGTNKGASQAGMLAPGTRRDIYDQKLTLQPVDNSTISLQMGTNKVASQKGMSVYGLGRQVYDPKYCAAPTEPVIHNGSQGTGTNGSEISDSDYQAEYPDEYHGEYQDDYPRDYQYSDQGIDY
inactive: ibrutinib -0.067 | [1] -0.007 | [2] -0.138 | [12] -0.17 | [3] 0.058 | [4] 0.012 | [10] 0.014 | [7] 0.064 | Nexturastat A 0.015 | vemurafenib 0.034 | [8] 0.07 | [6] -0.018 | givinostat 0.073 | barasertib 0.047
